Measurements taken from PubChem BioAssay (NCATS).
Records with an inconclusive call do not appear. Calls of active or inactive are those of the source. The call rests on the fitted dose curve; in most records, active means well fitted curve in the direction sought with a large enough effect; inconclusive means small, poorly fitted or top-dose-only effect, or another doubt; inactive means no such curve, though single readings can be large; an effect the other way counts as inactive or inconclusive.

Tests used:
[1] = Cellular Toxicity (caspase-3) Mesangial (AID 660); settings: mesangial cells, normalized: DMSO 0%, 100 µM tamoxifen 100%; at 91.7 µM (top of the series);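 further: combined caspase 3 and 7 activity read by Caspase-Glo luminescence; cells exposed to compound for 16 h before the caspase read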
Procedure, shortened: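 Caspase 3/7 activation measured by Caspase-Glo 3/7 luminescence (20 min, room temperature) following 16 h exposure of mesangial cells (1000/well); AC50 from Hill-equation fit, normalized to DMSO and 100 uM tamoxifen.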

[2] = Cellular Toxicity (caspase-3) SK-N-SH (AID 661);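 further: 0% = DMSO basal and 100% = 10 µM staurosporine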
Procedure, shortened: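 Caspase 3/7 activation was read by luminogenic substrate cleavage after 16 hour treatment of SK-N-SH cells. Signal was scaled between DMSO and 10 uM staurosporine, and concentration-response data were fitted with the Hill equation for AC50.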

[3] = Cellular Toxicity (caspase-3) H-4-II-E (AID 663); settings: H-4-II-E rat hepatoma, scaled: DMSO 0%, 100 µM tamoxifen 100%; at 92.2 µM (top of the series);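 further: cells exposed to compound for 16 hr before readout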
Procedure, shortened: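 Caspase 3/7 activation measured in H-4-II-E cells in complete culture medium after 16 hr treatment at 37 °C, using luciferase-coupled substrate readout; AC50 values come from Hill-equation fits of normalized concentration-response data.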

[4] = Cellular Toxicity (caspase-3) Hek293 (AID 664); settings: HEK293 caspase-3 activation, DMSO = 0%, 100 µM tamoxifen = 100%; at 92.2 µM (top of the series);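 further: cells exposed to compound for 16 h at 37 °C before readout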
Procedure, shortened: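 Concentration-response qHTS: caspase 3/7 activation measured by luminescent aminoluciferin substrate cleavage after 16 h compound exposure of Hek 293 cells. AC50 from Hill equation, with DMSO as basal and 100 uM tamoxifen as 100%.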

[5] = Cellular Toxicity (caspase-3) N2a (AID 665);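 further: compound exposure lasted 16 h at 37 °C before readout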
Procedure, shortened: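 Caspase-3/7 activation measured as luminescence from Caspase-Glo reagent (1 h, room temperature) after 16 h compound exposure of mouse N2a cells. AC50 values from Hill-equation concentration-response, scaled between DMSO and 10 uM staurosporine.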

[6] = Cellular Toxicity (caspase-3) NIH 3T3 (AID 666);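 further: caspase signal read after 16 h compound exposure; 0% = DMSO basal and 100% = 100 µM tamoxifen stimulation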
Procedure, shortened: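 Caspase-Glo 3/7 luminescence reported caspase activation in 1000 NIH 3T3 cells/well after 16 h compound exposure at 37 C. DMSO set basal and 100 uM tamoxifen set 100% stimulation; concentration-response modeled with the Hill equation for AC50.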

[7] = Cellular Toxicity (caspase-3) Renal Proximal Tubule (AID 667); settings: Potency: caspase-3 activation;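 further: cells exposed to compound for 16 hours at 37 °C before detection; 0% = DMSO basal and 100% = 10 µM staurosporine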
Procedure, shortened: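 Caspase 3/7 activation measured by luminescent aminoluciferin release in primary rat proximal tubule cells after 16 hr compound exposure at 37 °C. AC50 from Hill-fitted concentration-response, scaled between DMSO and 10 uM staurosporine.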

[8] = target: Cytochrome P450 3A4 (Homo sapiens) (UniProt P08684); test: qHTS Assay for Inhibitors and Substrates of Cytochrome P450 3A4 (AID 884); further: on the % scale 0 is the no-effect control and ±100 the full control effect; nearly all actives have a fitted effect of over 50% in size
Cytochrome P450 3A4 (Homo sapiens), sequence (P08684 whole entry, looked up): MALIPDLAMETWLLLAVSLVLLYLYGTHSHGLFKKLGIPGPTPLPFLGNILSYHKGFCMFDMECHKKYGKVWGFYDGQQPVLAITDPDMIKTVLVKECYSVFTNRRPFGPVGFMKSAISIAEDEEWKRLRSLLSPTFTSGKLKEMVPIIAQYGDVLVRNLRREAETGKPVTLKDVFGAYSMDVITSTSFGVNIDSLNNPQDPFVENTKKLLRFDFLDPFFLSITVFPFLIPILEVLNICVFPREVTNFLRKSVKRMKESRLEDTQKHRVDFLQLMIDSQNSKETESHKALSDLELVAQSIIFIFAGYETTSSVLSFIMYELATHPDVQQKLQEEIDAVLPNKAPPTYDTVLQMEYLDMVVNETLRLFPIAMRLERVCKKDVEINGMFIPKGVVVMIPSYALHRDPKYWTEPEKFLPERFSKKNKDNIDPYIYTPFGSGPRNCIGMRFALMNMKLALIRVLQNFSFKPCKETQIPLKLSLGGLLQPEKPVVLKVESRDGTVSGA
Procedure, shortened: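 Luminescent readout of luciferin produced by CYP3A4 (20 nM) dealkylation of Luciferin-PPXE, 25 uM (its KM). NADPH-driven reaction ran 60 min at RT after 10 min compound preincubation; data scaled to 57 uM ketoconazole as 100% inhibition.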

[9] = Cell Viability - LYMP2-001 (AID 921);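 further: 0% = DMSO only and full inhibition = tetraoctylammonium bromide control wells; nearly all actives have a fitted effect of over 70% in size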
Procedure, shortened: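 Cellular ATP loss read by luciferase luminescence after 24 h compound exposure at 37 C in complete medium. LYMP2-001 lymphoblastoid cells, 2500/well; qHTS concentration-response data fitted with Hill equation for AC50.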

[10] = MultiTox-Fluor Cytotoxicity Assay - LYMP1-001 - Dead Cells (AID 946);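 further: 0% = DMSO and 100% = tetraoctylammonium bromide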
Procedure, shortened: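 LYMP1-001 lymphoblastoid cells (2500/well) treated 16 h at 37 C. Dead-cell protease cleavage of bis-AAF-R110 read at Ex/Em 485/520. Normalized to DMSO and 15 uM tetraoctylammonium bromide; AC50 from Hill fits.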

[11] = Cell Viability - LYMP1-002 - Assay at 16 hr (AID 948);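 further: 0% = DMSO alone and full effect = 92 µM tetraoctylammonium bromide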
Procedure, shortened: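 ATP luminescence (CellTiter-Glo) was measured after 16 hr compound exposure at 37 C of 2500 lymphoblastoid LYMP1-002 cells per well. Concentration-response curves were fitted with the Hill equation to give AC50.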

[12] = MultiTox-Fluor Cytotoxicity Assay - LYMP1-002 - Live Cells (AID 955); further: on the % scale 0 is the no-effect control and ±100 the full control effect
Procedure, shortened: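 After 16 h compound exposure at 37 C, live LYMP1-002 lymphoblastoid cells (2500/well) were quantified by cleavage of cell-permeant GF-AFC substrate, read at 405/510 nm after 60 min. Concentration-response fitted with Hill equation for AC50.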

[13] = MultiTox-Fluor Cytotoxicity Assay - LYMP1-002 - Dead Cells (AID 960);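 further: 0% = DMSO and 100% = tetraoctylammonium bromide; nearly all actives have a fitted effect of over 60% in size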
Procedure, shortened: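 Dead-cell fluorescence (Ex/Em 485/520) after 16 h compound exposure at 37 C of LYMP1-002 lymphoblastoid cells in complete medium; AC50 by Hill equation, with data scaled between DMSO and 15 uM tetraoctylammonium bromide.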

[14] = MultiTox-Fluor Cytotoxicity Assay - LYMP1-003 - Dead Cells (AID 961);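 further: 0% = DMSO and 100% = tetraoctylammonium bromide; nearly all actives have a fitted effect of over 70% in size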
Procedure, shortened: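 LYMP1-003 human lymphoblastoid cells (2500/well) exposed to compound 16 h at 37 C in complete medium; dead-cell protease read with bis-AAF-R110 fluorescence (Ex/Em 485/520) after 60 min at room temperature. Normalized to DMSO and 15 uM tetraoctylammonium bromide; AC50 from Hill fit.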

[15] = MultiTox-Fluor Cytotoxicity Assay - LYMP1-003 - Live Cells (AID 962);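 further: 0% = DMSO only and full loss = 92 µM tetraoctylammonium bromide; cytotoxic hits lower the live-cell protease signal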
Procedure, shortened: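 Live-cell protease activity (GF-AFC substrate, 405/510 nm, 60 min at room temperature) after 16 h, 37 C compound exposure of human lymphoblastoid LYMP1-003 cells; concentration-response fitted to the Hill equation for AC50.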

[16] = Cell Viability - LYMP1-003 - Assay at 24 hr (AID 963);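 further: plate controls were DMSO only for no effect and tetraoctylammonium bromide positive control for full effect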
Procedure, shortened: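 Concentration-response qHTS: ATP loss measured by CellTiter-Glo luminescence after 24 h compound exposure at 37 C. Cells were LYMP1-003 human lymphoblastoid, 2500 per well. AC50 derived via standard Hill equation modeling.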

[17] = Cell Viability - LYMP1-003 - Assay at 40 hr (AID 964); further: on the % scale 0 is the no-effect control and ±100 the full control effect; nearly all actives have a fitted effect of over 60% in size
Procedure, shortened: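 Viability is taken as cellular ATP, read by CellTiter-Glo luminescence after 40 h of compound exposure at 37 C. Cells: human lymphoblastoid line LYMP1-003 at 2500/well; AC50 values derived by Hill-equation fitting of concentration-response data.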

[18] = Cell Viability - LYMP2-003 (AID 965);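 further: cells exposed to compounds for 24 h before reading; 0% = DMSO only and full effect = 92 µM tetraoctylammonium bromide; nearly all actives have a fitted effect of over 50% in size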
Procedure, shortened: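 CellTiter-Glo luminescence quantified ATP loss after 24 h compound treatment of LYMP2-003 lymphoblastoid cells at 37 C. Titration series were fitted with the standard Hill equation to give AC50.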

[19] = MultiTox-Fluor Cytotoxicity Assay - LYMP1-001 - Live Cells (AID 947);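 further: 0% = DMSO only and full inhibition = tetraoctylammonium bromide control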
[20] = target: Cytochrome P450 3A4 (Homo sapiens) (UniProt P08684); test: qHTS Assay for Activators of Cytochrome P450 3A4 (AID 885); further: nearly all actives have a fitted effect of over 65% in size
Procedure, shortened: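 Human CYP3A4 dealkylates Luciferin-PPXE to luciferin, which luciferase detection converts to light. Substrate was at its KM (25uM), buffer 200mM KPO4, reaction 60 min at RT.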

C/C=C1\CC2C=CC1C2 (configuration not stated)
inactive: caspase-3 activation [1] -0.567% | outcome [2] | caspase-3 activation [3] 0.51% | caspase-3 activation [4] -0.412% | outcome [5] | outcome [6] | Potency [7] | Potency [8] | Potency [9] | outcome [10] | outcome [11] | outcome [12] | outcome [13] | Potency [14] | Potency [15] | Potency [16] | Potency [17] | Potency [18]

Nc1nc(CC(=O)O)cs1
inactive: caspase-3 activation [1] 0.647% | outcome [2] | caspase-3 activation [3] 0.956% | caspase-3 activation [4] -1.7% | outcome [5] | outcome [6] | Potency [7] | Potency [8] | Potency [9] | outcome [10] | outcome [11] | outcome [12] | outcome [13] | Potency [15] | Potency [17]

Nc1cccc([N+](=O)[O-])c1
inactive: caspase-3 activation [1] -0.828% | outcome [2] | caspase-3 activation [3] 0.491% | caspase-3 activation [4] 0.377% | outcome [5] | outcome [6] | Potency [7] | Potency [8] | outcome [10] | outcome [19] | outcome [11] | outcome [12] | outcome [13] | Potency [14] | Potency [15] | Potency [16] | Potency [17] | Potency [18]

CN(C)CCCCl
inactive: caspase-3 activation [1] -0.558% | outcome [2] | caspase-3 activation [3] 0.431% | caspase-3 activation [4] -0.527% | outcome [5] | outcome [6] | Potency [7] | Potency [8] | Potency [9] | outcome [10] | outcome [11] | outcome [12] | outcome [13] | Potency [14] | Potency [15] | Potency [17] | Potency [18]

CCCCCCC(=O)O
inactive: caspase-3 activation [1] -0.964% | outcome [2] | caspase-3 activation [3] 0.492% | caspase-3 activation [4] 0.189% | outcome [5] | outcome [6] | Potency [7] | Potency [8] | Potency [9] | outcome [10] | outcome [11] | outcome [12] | outcome [13] | Potency [15] | Potency [16] | Potency [17] | Potency [18]

CCCCC(=O)N(C)C
inactive: caspase-3 activation [1] 0.37% | outcome [2] | caspase-3 activation [3] -1.29% | caspase-3 activation [4] 1.13% | outcome [5] | outcome [6] | Potency [7] | Potency [8] | Potency [9] | outcome [10] | outcome [11] | outcome [12] | outcome [13] | Potency [15] | Potency [18]

CC(=O)OCc1ccco1
inactive: caspase-3 activation [1] -0.525% | outcome [2] | caspase-3 activation [3] -0.245% | caspase-3 activation [4] -4.85% | outcome [5] | outcome [6] | Potency [7] | Potency [8] | Potency [9] | outcome [10] | outcome [11] | outcome [12] | outcome [13] | Potency [14] | Potency [15] | Potency [16] | Potency [17] | Potency [18]

O=C(O)c1cccc(Cl)c1Cl
inactive: caspase-3 activation [1] 0.259% | outcome [2] | caspase-3 activation [3] -0.64% | caspase-3 activation [4] -1.27% | outcome [5] | outcome [6] | Potency [7] | Potency [8] | Potency [9] | outcome [10] | outcome [11] | outcome [12] | outcome [13] | Potency [14] | Potency [15] | Potency [16] | Potency [17] | Potency [18]

FC(F)(F)c1cccc(Cl)c1
inactive: caspase-3 activation [1] -0.53% | outcome [2] | caspase-3 activation [3] 0.296% | caspase-3 activation [4] 0.768% | outcome [5] | outcome [6] | Potency [7] | Potency [8] | Potency [9] | outcome [10] | outcome [11] | outcome [12] | Potency [14] | Potency [15] | Potency [16] | Potency [17] | Potency [18]

Cc1ccc(CO)cc1
inactive: caspase-3 activation [1] -1.48% | outcome [2] | caspase-3 activation [3] 0.0936% | caspase-3 activation [4] 0.73% | outcome [5] | outcome [6] | Potency [7] | Potency [9] | outcome [10] | outcome [19] | outcome [11] | outcome [12] | Potency [14] | Potency [15] | Potency [16] | Potency [17] | Potency [18]

CC(=O)c1cccc([N+](=O)[O-])c1
inactive: caspase-3 activation [1] 1.01% | outcome [2] | caspase-3 activation [3] -1.03% | caspase-3 activation [4] 2.43% | outcome [5] | outcome [6] | Potency [7] | Potency [9] | outcome [10] | outcome [19] | outcome [11] | outcome [12] | outcome [13] | Potency [14] | Potency [15] | Potency [16] | Potency [17] | Potency [18]

NC(=O)/N=N/C(N)=O
inactive: caspase-3 activation [1] -0.26% | outcome [2] | caspase-3 activation [3] 1.22% | caspase-3 activation [4] -1.75% | outcome [5] | outcome [6] | Potency [7] | outcome [20] | Potency [9] | outcome [10] | outcome [11] | outcome [12] | outcome [13] | Potency [15] | Potency [16] | Potency [17] | Potency [18]

CCCCC(CC)COC(=O)CCCCC(=O)OCC(CC)CCCC (configuration not stated)
inactive: caspase-3 activation [1] 0.289% | outcome [2] | caspase-3 activation [3] -0.0264% | caspase-3 activation [4] 0.675% | outcome [5] | outcome [6] | Potency [7] | Potency [9] | outcome [10] | outcome [11] | outcome [12] | outcome [13] | Potency [15] | Potency [16] | Potency [17]

O=C(O)c1cc(Cl)cc(Cl)c1
inactive: caspase-3 activation [1] -0.386% | outcome [2] | caspase-3 activation [3] -0.143% | caspase-3 activation [4] 1.27% | outcome [5] | outcome [6] | Potency [7] | Potency [9] | outcome [10] | outcome [19] | outcome [11] | outcome [12] | outcome [13] | Potency [14] | Potency [15] | Potency [16] | Potency [17] | Potency [18]

Nc1cccc(N)c1
inactive: caspase-3 activation [1] 0.868% | outcome [2] | caspase-3 activation [3] 0.606% | caspase-3 activation [4] -1.72% | outcome [5] | outcome [6] | Potency [7] | outcome [20] | Potency [9] | outcome [10] | outcome [19] | outcome [11] | outcome [12] | outcome [13] | Potency [14] | Potency [15] | Potency [16] | Potency [17] | Potency [18]
